# Data reported in PubChem BioAssay (Tox21).
# Values joined by “and” are separate entries in the source; they are usually repeats but may differ in a detail not shown here. Identical values can stand only once. Inconclusive results are not listed. Entries that show only a call come without a potency. Active and inactive are the calls of the source. Unless noted, the call rests on the fitted dose curve; in most records, active means well fitted curve in the direction sought with a large enough effect in the repeat runs; inconclusive means weak or mixed curves; inactive means no such curve, though single readings can be large; an effect the other way counts as inactive or inconclusive.
# Experiments:
# [1] = qHTS assay to identify small molecule antagonists of the retinoid-related orphan receptor gamma (ROR-gamma) signaling pathway - cell viability counter screen (AID 1159520); further: nearly all actives have a fitted effect of over 50% in size; further: potency means the concentration at half of the fitted maximal effect
# How it was run: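 Tet-on ROR gamma CHO cells were given compounds for 2 hr, then doxycycline hyclate at 1 uM final, and incubated 16 hr at 37 C. Viability was measured as ATP content by CellTiter-Glo luminescence.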
# [2] = qHTS assay to identify small molecule agonists of the RXR signaling pathway - cell viability counter screen (AID 1159529); further: nearly all actives have a fitted effect of over 50% in size; further: potency means the concentration at half of the fitted maximal effect
# How it was run: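 Compounds dissolved in DMSO were pinned onto HEK 293T cells carrying a beta-lactamase reporter under RXR-alpha control and incubated 16 hr. Cytotoxicity was then quantified by CellTiter-Glo luminescence.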
# [3] = qHTS assay to identify small molecule antagonists of the retinoid acid receptor (RAR) signaling pathway - cell viability counter screen (AID 1159551); further: nearly all actives have a fitted effect of over 35% in size; further: potency means the concentration at half of the fitted maximal effect
# How it was run: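 C3RL4 RARE-luciferase line; cpds + retinol 1 uM final, 6 h, 37 C/5% CO2; CellTiter-Glo ATP luminescence, 30 min RT.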
# [4] = qHTS assay to identify small molecule antagonists of the retinoic acid receptor (RAR) signaling pathway (AID 1159552; further: nearly all actives have a fitted effect of over 50% in size; further: potency means the concentration at half of the fitted maximal effect)
# How it was run: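 Test chemicals and DMSO controls were pin-transferred onto C3RL4 cells a day after seeding; retinol (1 uM final) followed at once. Luminescent reporter output was quantified after 6 hr of co-incubation and 30 min with detection reagent.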
# [5] = qHTS assay to identify small molecule agonists of the retinoic acid receptor (RAR) signaling pathway (AID 1159553)
# How it was run: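 RARE-luc C3RL4 cells; overnight attachment 37 C/5% CO2; compound (DMSO) 6 hr; luciferase reagent, 30 min RT; luminescence read-out.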
# [6] = qHTS assay to identify small molecule antagonists of the estrogen related receptor (ERR) signaling pathway from Tox21 library - cell viability counter screen (AID 1224834); further: nearly all actives have a fitted effect of over 30% in size; further: potency means the concentration at half of the fitted maximal effect
# How it was run: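 Multiplexed viability counter screen in ERR cells: 17.5 h compound exposure at 37 C, CellTiter-Fluor added, 30 min at 37 C/5% CO2, fluorescence read.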
# [7] = biological target: Luciferin 4-monooxygenase (Photinus pyralis) (UniProt P08659); assay: qHTS assay to identify small molecule inhibitors of firefly luciferase (AID 1224835); further: nearly all actives have a fitted effect of over 25% in size; further: potency means the concentration at half of the fitted maximal effect
# Sequence of Luciferin 4-monooxygenase (Photinus pyralis) (P08659 whole entry, looked up): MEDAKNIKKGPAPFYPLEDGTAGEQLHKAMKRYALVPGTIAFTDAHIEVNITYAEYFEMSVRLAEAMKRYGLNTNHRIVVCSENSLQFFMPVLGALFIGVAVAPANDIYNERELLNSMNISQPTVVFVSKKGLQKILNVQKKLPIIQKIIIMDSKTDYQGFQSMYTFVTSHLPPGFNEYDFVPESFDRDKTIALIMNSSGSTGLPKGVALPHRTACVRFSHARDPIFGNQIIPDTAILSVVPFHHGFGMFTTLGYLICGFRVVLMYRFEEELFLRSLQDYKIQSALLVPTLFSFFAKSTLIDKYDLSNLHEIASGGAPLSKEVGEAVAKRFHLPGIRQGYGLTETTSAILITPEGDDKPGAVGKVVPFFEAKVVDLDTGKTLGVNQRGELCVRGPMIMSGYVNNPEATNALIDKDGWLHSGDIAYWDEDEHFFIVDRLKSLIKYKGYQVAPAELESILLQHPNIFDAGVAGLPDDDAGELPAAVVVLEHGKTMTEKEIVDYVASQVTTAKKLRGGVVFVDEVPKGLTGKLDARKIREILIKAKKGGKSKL
# How it was run: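 Biochemical qHTS: compounds run as interplate titrations against purified firefly enzyme, with D-luciferin and ATP each at its KM concentration. Light output recorded by CCD imaging.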
# [8] = qHTS assay to identify small molecule agonists of the AP-1 signaling pathway - cell viability counter screen (AID 1159525; calls by dose curve; further: nearly all actives have a fitted effect of over 55% in size)
# How it was run: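 Same-well cytotoxicity counter screen of the Tox21 10K library in ME-180 cells. The readout is ATP-dependent luminescence after 5 h compound treatment. Data are normalised to DMSO and tetra n-octyl ammonium bromide controls.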
# [9] = qHTS assay to identify small molecule agonists of the AP-1 signaling pathway (AID 1159526; calls by dose curve; further: potency means the concentration at half of the fitted maximal effect)
# [10] = biological target: Retinoic acid receptor RXR-alpha (Homo sapiens) (UniProt P19793); assay: qHTS assay to identify small molecule agonists of the RXR signaling pathway (AID 1159527; calls by dose curve; further: nearly all actives have a fitted effect of over 35% in size)
# Sequence of Retinoic acid receptor RXR-alpha (Homo sapiens) (P19793 whole entry, looked up): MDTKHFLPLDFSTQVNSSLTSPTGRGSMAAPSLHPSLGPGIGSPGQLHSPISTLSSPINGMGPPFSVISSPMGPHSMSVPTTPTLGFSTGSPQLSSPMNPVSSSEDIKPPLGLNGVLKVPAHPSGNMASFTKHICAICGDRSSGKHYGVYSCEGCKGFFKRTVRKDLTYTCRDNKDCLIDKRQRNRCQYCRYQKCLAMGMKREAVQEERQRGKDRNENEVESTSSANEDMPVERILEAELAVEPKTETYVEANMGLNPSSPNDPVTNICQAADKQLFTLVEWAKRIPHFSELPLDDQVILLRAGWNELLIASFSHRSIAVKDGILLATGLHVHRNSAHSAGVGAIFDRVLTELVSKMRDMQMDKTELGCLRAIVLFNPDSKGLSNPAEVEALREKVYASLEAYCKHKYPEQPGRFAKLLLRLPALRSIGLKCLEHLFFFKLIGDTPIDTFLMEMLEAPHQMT
# How it was run: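 Using 9-cis retinoic acid as the reference agonist, chemicals were tested in HEK 293T cells […] for 16 hr; substrate loading lasted 2 hr at room temperature.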
# [11] = biological target: Nuclear receptor ROR-gamma (Homo sapiens) (UniProt P51449); assay: qHTS assay to identify small molecule antagonists of the retinoid-related orphan receptor gamma (ROR-gamma) signaling pathway (AID 1159521; further: nearly all actives have a fitted effect of over 50% in size; further: potency means the concentration at half of the fitted maximal effect)
# How it was run: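 Test compounds were applied to Tet-on RORγ CHO cells 2 h ahead of doxycycline hyclate (1 uM final). Luciferase reporter activity was quantified by luminescence after 16 h at 37 C and 5% CO2.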
# [12] = qHTS assay to identify small molecule antagonists of the estrogen related receptor (ERR) signaling pathway - cell viability counter screen (AID 1224818); further: series mostly up to about 46 µM
# How it was run: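 Fluorescence from CellTiter-Fluor, read 30 min after reagent addition at 37 C, measured viability of ERR cells exposed to compounds for 17.5 h. Cells had settled 6 h before dosing.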
# [13] = qHTS assay to identify small molecule antagonists of the estrogen related receptor signaling pathway with the pleiotropic PPARgamma coactivator (PGC) cell viability counter screen (AID 1224822; further: series mostly up to about 46 µM)
# How it was run: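 Fluorescence read-out of CellTiter-Fluor after 30 min at 37 C; PGC/ERR cells, 2,000 per well, had been exposed to DMSO-dissolved compounds for 17.5 h following a 6 h pre-incubation.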
# [14] = qHTS assay to identify small molecule agonists of the estrogen related receptor (ERR) signaling pathway (AID 1224820)
# How it was run: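 Following a 6 h settling period, 2,000 ERR cells per well receive DMSO-dissolved compounds by pin tool and incubate 18 h at 37 C; agonist activity is scored from One-Glo luminescence read 30 min post-addition.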
# [15] = qHTS assay to identify small molecule agonists of the estrogen related receptor signaling pathway with the pleiotropic PPARgamma coactivator (PGC) (AID 1224823)
# How it was run: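 In this quantitative high-throughput screen, an 18 h, 37 C treatment of PGC/ERR cells with compounds in DMSO preceded a One-Glo luminescence read taken after 30 min at room temperature.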
# [16] = qHTS assay to identify small molecule antagonists of the estrogen related receptor (ERR) signaling pathway (AID 1224819)
# How it was run: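 Luminescence readout (One-Glo, 30 min, RT) of ERR cell line after 18 h compound exposure at 37 C; cells seeded 2,000/well, pre-incubated 6 h, compounds pinned from DMSO stocks.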
# [17] = system: estrogen-related receptor alpha (ERRalpha) with PGC-1alpha coactivator, human; assay: qHTS assay to identify small molecule antagonists of the estrogen related receptor signaling pathway with the pleiotropic PPARgamma coactivator (PGC) (AID 1224821; calls by dose curve)
# How it was run: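 Screening used NTP's PGC/ERR cells, dosed via pin tool with compound in DMSO alongside positive and negative controls. After 18 h at 37 C, One-Glo reagent sat 30 min at room temperature before luminescence detection.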
compound,measurement,setting,value
Cn1cc(C2=C(c3cn(C4CCN(Cc5ccccn5)CC4)c4ccccc34)C(=O)NC2=O)c2ccccc21,Potency,[1],inactive
same,Potency,[2],inactive
same,Potency,[3],inactive
same,Potency,[4],inactive
same,Potency,[5],inactive
same,Potency,[6],11.9 µM (active)
same,Potency,[7],inactive
CCCCOP(=O)(CCCC)OCCCC,Potency,[1],inactive
same,Potency,[8],inactive
same,Potency,[9],inactive
same,outcome,[10],inactive
same,Potency,[2],inactive
same,Potency,[3],inactive
same,Potency,[4],inactive
same,Potency,[6],inactive
same,Potency,[7],inactive
O=C(CCl)C(Cl)Cl,Potency,[1],27.6 µM (active)
same,Potency,[11],6.17 µM (active)
same,Potency,[3],inactive
same,Potency,[4],15.5 µM (active)
same,Potency,[6],27.6 µM (active)
same,Potency,[7],inactive
CC(C)(C)C(O)/C(=C\c1ccc(Cl)cc1Cl)n1cncn1 (stereo not drawn),Potency,[11],41.6 µM (active)
same,Potency,[4],58.7 µM (active)
same,Potency,[6],65.9 µM (active)
same,Potency,[7],inactive
CC1(C)CC/C(=C/c2ccc(Cl)cc2)C1(O)Cn1cncn1 (stereo not drawn),Potency,[1],inactive
same,Potency,[11],24.2 µM (active)
same,Potency,[2],inactive
same,Potency,[3],inactive
same,Potency,[5],inactive
same,outcome,[12],inactive
same,Potency,[13],inactive
same,Potency,[7],inactive
O=CC(Br)(Br)Br,Potency,[1],7.67 µM (active)
same,Potency,[11],inactive
same,Potency,[9],7.74 µM (active)
same,Potency,[4],27.2 µM (active)
same,Potency,[6],24.3 µM (active)
same,Potency,[7],17.8 µM (active)
CC(C)(COCC1CO1)COCC1CO1 (stereo not drawn),Potency,[1],inactive
same,Potency,[8],inactive
same,Potency,[9],inactive
same,outcome,[10],inactive
same,Potency,[2],inactive
same,Potency,[3],inactive
same,Potency,[4],inactive
same,Potency,[6],inactive
same,Potency,[7],inactive
ClC1=C(Cl)[C@]2(Cl)[C@@H]3[C@@H]4C[C@@H]([C@H]5O[C@@H]45)[C@@H]3[C@@]1(Cl)C2(Cl)Cl,Potency,[1],61.1 µM (active)
same,Potency,[11],19.3 µM (active)
same,Potency,[3],61.1 µM (active)
same,Potency,[4],27.3 µM (active)
same,outcome,[12],inactive
same,outcome,[14],inactive
same,Potency,[13],inactive
same,outcome,[15],inactive
same,Potency,[6],54.5 µM (active)
same,Potency,[7],inactive
ClC1=C(Cl)[C@]2(Cl)[C@H]3[C@H]([C@H]4C=C[C@H]3C4)[C@@]1(Cl)C2(Cl)Cl,Potency,[8],inactive
same,Potency,[9],inactive
same,Potency,[2],inactive
same,Potency,[3],inactive
same,Potency,[7],inactive
COc1cccc2c1C(=O)c1c(O)c3c(c(O)c1C2=O)C[C@@](O)(C(=O)CO)CC3OC1CC(N2CCOC(OC)C2)C(O)C(C)O1 (stereo partly drawn),Potency,[1],0.133 µM (active)
same,Potency,[11],0.298 µM (active)
same,Potency,[2],inactive
same,Potency,[4],0.106 µM (active)
Cc1cc(SCc2sc(-c3ccc(C(F)(F)F)c(F)c3)nc2C)ccc1OCC(=O)O,Potency,[1],inactive
same,Potency,[11],inactive
same,Potency,[2],19.5 µM (active)
same,Potency,[4],inactive
same,Potency,[5],inactive
same,Potency,[7],44.8 µM (active)
Clc1ccc(CSC(Cn2ccnc2)c2ccc(Cl)cc2Cl)cc1 (stereo not drawn),Potency,[1],inactive
same,Potency,[11],29.8 µM (active)
same,Potency,[2],26.8 µM (active)
same,Potency,[3],inactive
same,Potency,[5],inactive
same,Potency,[6],15 µM (active)
same,Potency,[7],inactive
CCOP(=S)(OCC)SCS(=O)(=O)CC,Potency,[1],inactive
same,Potency,[9],inactive
same,outcome,[10],inactive
same,Potency,[2],inactive
same,Potency,[3],inactive
same,Potency,[4],inactive
same,Potency,[6],inactive
same,Potency,[7],inactive
Cc1cc(C(C)(C)c2cc(C)c(O)c(C)c2)cc(C)c1O,Potency,[11],26.4 µM (active)
same,Potency,[2],47.4 µM (active)
same,Potency,[4],52.7 µM (active)
same,Potency,[6],41.8 µM (active)
same,Potency,[7],inactive
CC(C)C(=O)Cl,Potency,[1],inactive
same,Potency,[8],inactive
same,Potency,[9],inactive
same,outcome,[10],inactive
same,Potency,[2],inactive
same,Potency,[3],inactive
same,Potency,[6],inactive
same,Potency,[7],inactive
ClC1=C(Cl)C2(Cl)C3C(Cl)C(Cl)CC3C1(Cl)C2(Cl)Cl (stereo not drawn),Potency,[1],68.4 µM (active)
same,Potency,[11],27.2 µM (active) and 61.1 µM (active)
same,Potency,[2],21.8 µM (active) and 21.9 µM (active)
same,Potency,[3],inactive
same,Potency,[4],54.5 µM (active)
same,Potency,[6],68.4 µM (active)
same,Potency,[7],inactive
CS(=O)(=O)c1ccc(C(=O)C2C(=O)CCCC2=O)c([N+](=O)[O-])c1,Potency,[1],inactive
same,Potency,[8],inactive
same,Potency,[2],inactive
same,Potency,[3],inactive
same,outcome,[12],inactive
same,Potency,[16],inactive
same,outcome,[14],inactive
same,Potency,[17],inactive
same,Potency,[13],inactive
same,outcome,[15],inactive
same,Potency,[6],inactive
same,Potency,[7],inactive
CC[C@H]1C[C@@H]2C[C@H]3c4[nH]c5ccc(OC)cc5c4CCN(C2)[C@@H]13,Potency,[1],inactive
same,Potency,[11],inactive
same,Potency,[3],inactive
same,Potency,[4],inactive
same,Potency,[7],inactive
c1cc[c]([Sb]([c]2ccccc2)[c]2ccccc2)cc1,Potency,[1],inactive
same,Potency,[11],61.1 µM (active)
same,Potency,[3],inactive
same,Potency,[4],61.1 µM (active)
same,Potency,[6],inactive
same,Potency,[7],inactive
CC(=O)C(Cl)(Cl)Cl,Potency,[11],9.35 µM (active)
same,Potency,[8],inactive
same,Potency,[3],inactive
same,Potency,[4],29.6 µM (active)
same,Potency,[6],20.9 µM (active)
COc1cccc(C(=O)CCN[C@@H](C)[C@H](O)c2ccccc2)c1,Potency,[1],inactive
same,Potency,[8],inactive
same,Potency,[4],26.6 µM (active)
same,Potency,[5],inactive
same,Potency,[6],inactive
same,Potency,[7],inactive
Nc1c(Oc2ccccc2)cc(O)c2c1C(=O)c1ccccc1C2=O,Potency,[1],inactive
same,Potency,[11],inactive
same,outcome,[10],inactive
same,Potency,[2],inactive
same,Potency,[3],inactive
same,Potency,[4],inactive
same,Potency,[7],3.09 µM (active)
OC(Cc1ccccc1Cl)(Cn1cncn1)C1(Cl)CC1 (stereo not drawn),Potency,[1],inactive
same,Potency,[9],inactive
same,outcome,[10],inactive
same,Potency,[2],inactive
same,Potency,[3],inactive
same,Potency,[4],inactive
same,Potency,[7],inactive
N#CCCC(Br)(C#N)CBr (stereo not drawn),Potency,[1],19.3 µM (active)
same,Potency,[11],21.7 µM (active)
same,Potency,[2],38.9 µM (active)
same,Potency,[3],68.6 µM (active)
same,Potency,[4],21.7 µM (active)
same,Potency,[7],35.6 µM (active)
